Test results published in PubChem BioAssay (EPA / NIEHS).
Active and inactive are the calls of the source. The calls were made as follows: active = hit-call score of the fitted dose curve at least 0.9, where 1 is the maximum; inactive = score below 0.9.

Columns and labels:
[1] = read-out: Thrombomodulin, THBD (gene 7056); test: BSK_CASM3C_Thrombomodulin: BioMAP Diversity Plus: CASM3C Assay for Thrombomodulin Biomarker Activity (AID 2283051); settings: primary human coronary artery smooth muscle cells; actives raise or lower the signal;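 also: thrombomodulin protein level measured by ELISA 24 h after dosing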
[2] = read-out: Tissue Factor, F3 (gene 2152); test: BSK_CASM3C_TissueFactor: BioMAP Diversity Plus: CASM3C Assay for Tissue Factor Biomarker Activity (AID 2283052); settings: primary human coronary artery smooth muscle cells; actives raise or lower the signal;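 also: cell surface tissue factor protein level read by ELISA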
[3] = read-out: Interferon-gamma inducible Protein 10 (IP10), CXCL10 (gene 3627); test: BSK_hDFCGF_IP10: BioMAP Diversity Plus: hDFCGF Assay for Interferon-gamma inducible Protein 10 (IP10) Biomarker Activity (AID 2283053); settings: primary human foreskin fibroblasts; actives raise or lower the signal
Method in brief: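 Human foreskin fibroblast primary cells (hDFCGF system) were dosed with chemical and assayed at 24 h; IP-10 measured by ELISA. Activity fitted bidirectionally relative to DMSO negative control as baseline.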

[4] = read-out: Urokinase-type plasminogen activator receptor (uPAR), PLAUR (gene 5329); test: BSK_CASM3C_uPAR: BioMAP Diversity Plus: CASM3C Assay for Urokinase-type plasminogen activator receptor (uPAR) Biomarker Activity (AID 2283054); settings: primary human coronary artery smooth muscle cells; actives raise or lower the signal;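 also: cell-surface uPAR protein level quantified by ELISA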
[5] = read-out: Vascular cell adhesion molecule 1 (VCAM1), VCAM1 (gene 7412); test: BSK_CASM3C_VCAM1: BioMAP Diversity Plus: CASM3C Assay for Vascular cell adhesion molecule 1 (VCAM1) Biomarker Activity (AID 2283055); settings: primary human coronary artery smooth muscle cells; actives raise or lower the signal;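 also: VCAM-1 protein level quantified by ELISA on the cells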
[6] = read-out: Collagen III, COL3A1 (gene 1281); test: BSK_hDFCGF_CollagenIII: BioMAP Diversity Plus: hDFCGF Assay for Collagen III Biomarker Activity (AID 2283056); settings: primary human foreskin fibroblasts; actives raise or lower the signal
Method in brief: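 Human foreskin fibroblast primary cultures sampled 24 h after dosing; Collagen III quantified by ELISA. Signal fitted bidirectionally against DMSO baseline.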

[7] = read-out: Epidermal growth factor receptor (EGFR), EGFR (gene 1956); test: BSK_hDFCGF_EGFR: BioMAP Diversity Plus: hDFCGF Assay for Epidermal growth factor receptor (EGFR) Biomarker Activity (AID 2283057); settings: primary human foreskin fibroblasts; actives raise or lower the signal
Method in brief: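 Primary human foreskin fibroblasts were exposed to compound for 24 h, after which cell-surface EGFR was quantified by ELISA. Activity was fitted bidirectionally against the DMSO negative control as baseline.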

[8] = read-out: Interleukin-8 (IL8), CXCL8 (gene 3576); test: BSK_hDFCGF_IL8: BioMAP Diversity Plus: hDFCGF Assay for Interleukin-8 (IL8) Biomarker Activity (AID 2283058); settings: primary human foreskin fibroblasts; actives raise or lower the signal
Method in brief: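 Primary human foreskin fibroblasts (hDFCGF system) dosed with chemical; IL-8 measured by ELISA 24 hours later. Bidirectional curve fitting relative to DMSO baseline; cytotoxicity tracked in parallel cultures by SRB total protein staining.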

[9] = BSK_hDFCGF_Proliferation: Cell Proliferation Assessment in the BioMAP Diversity Plus: hDFCGF Assay (AID 2283059); settings: primary human foreskin fibroblasts;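 also: curves fitted for both rise and fall of signal versus DMSO baseline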
Method in brief: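 Total protein read at 560 nm after 0.1% SRB staining of TCA-fixed human skin fibroblasts, […]. Activity is fitted in both directions relative to DMSO as baseline.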

[10] = read-out: Macrophage colony-stimulating factor (MCSF), CSF1 (gene 1435); test: BSK_hDFCGF_MCSF: BioMAP Diversity Plus: hDFCGF Assay for Macrophage colony-stimulating factor (MCSF) Biomarker Activity (AID 2283060); settings: primary human foreskin fibroblasts; actives raise or lower the signal
Method in brief: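 Human foreskin fibroblast primary cultures; M-CSF measured by ELISA 24 hours after chemical dosing. Bidirectional fitting relative to DMSO, with overt cytotoxicity tracked by parallel SRB total-protein staining (0.1% SRB, 10% TCA fixation, 560 nm).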

Measured: AC50

Cc1cc2c(cc1C(F)(F)F)N(C(=O)Nc1ccc(Oc3cccnc3C)nc1)CC2
active: [1] 5.04 µM | [3] 18.4 µM | [4] 25 µM | [5] 31.1 µM | [9] 1.94 µM
inactive: all other assays above

NCc1cccc(C2CCN(C(=O)c3ccc(C#Cc4ccccc4F)o3)CC2)c1
inactive: [2]
active: [1] 4.76 µM | [3] 8.64 µM | [4] 30.7 µM | [5] 15.9 µM | [6] 5.12 µM | [7] 12.6 µM | [8] 11.9 µM | [9] 5.81 µM | [10] 7.78 µM

O=c1ccc2ccccc2o1
active: [9] 8.81 µM
not listed: [7]
inactive: all other assays above

COCC(C)OCC(C)OCC(C)O (centres undefined)
inactive: all assays above

CCCCOC(=O)CC(CC(=O)OCCCC)(OC(C)=O)C(=O)OCCCC
inactive: all assays above

C[C@]12CC[C@@H]3c4ccc(O)cc4CC[C@H]3[C@@H]1CC[C@H]2O
active: [5] 16 µM | [6] 12 µM
not listed: [7]
inactive: all other assays above

CCCOC(=O)c1cc(O)c(O)c(O)c1
active: [3] 20 µM | [9] 8.01 µM
inactive: all other assays above

CCN(Cc1cccc(S(=O)(=O)O)c1)c1ccc(C(=C2C=CC(=[N+](CC)Cc3cccc(S(=O)(=O)O)c3)C=C2)c2ccccc2S(=O)(=O)[O-])cc1
active: [3] 18.8 µM
inactive: all other assays above

CC(=O)N1CCN(c2ccc(OC[C@H]3CO[C@](Cn4ccnc4)(c4ccc(Cl)cc4Cl)O3)cc2)CC1
active: [3] 33.3 µM | [6] 14 µM | [8] 33.5 µM | [9] 20 µM
not listed: [10]
inactive: all other assays above

Oc1ccc2ccccc2c1
not listed: [7]
inactive: all other assays above

Clc1ccccc1C(c1ccccc1)(c1ccccc1)n1ccnc1
active: [1] 4.88 µM | [2] 20 µM | [3] 9.81 µM | [4] 28.4 µM | [5] 31.9 µM | [6] 5.5 µM | [8] 9.77 µM | [9] 5.53 µM | [10] 5.68 µM

Cc1c2ccccc2c(C)c2c1ccc1ccccc12
inactive: [2] | [4] | [5] | [8]
active: [1] 20 µM | [3] 6.29 µM | [6] 1.73 µM | [9] 7.26 µM | [10] 5.48 µM

CCCCOC(=O)c1ccc(O)cc1
active: [9] 20 µM
inactive: all other assays above

CN(C[C@@H](CC[N+]12CCC(C3CCCCC3)(CC1)CC2)c1ccc(Cl)c(Cl)c1)C(=O)c1cc(C(F)(F)F)cc(C(F)(F)F)c1
active: [2] 20 µM | [3] 6.46 µM | [4] 13 µM | [5] 14.3 µM | [6] 7.21 µM | [8] 9.76 µM | [9] 5.55 µM | [10] 7.28 µM
inactive: [1]

CN1C(=O)N(c2ccccc2Br)Cc2cnc(Nc3ccc4c(c3)OCC(CO)O4)nc21 (centres undefined)
active: [2] 0.952 µM | [3] 21.3 µM | [4] 13.6 µM | [8] 16.1 µM | [9] 11.9 µM | [10] 20.4 µM
inactive: [1] | [5] | [6]

c1ccc2ccccc2c1
inactive: all assays above

CCCCCCCCN(C)CCCCCCCC
inactive: all assays above

CCO[Si](CCCNC(N)=O)(OCC)OCC
not listed: [7]
inactive: all other assays above

CC1=CC(=O)/C(=C(/C)O)C(=O)O1
not listed: [7]
inactive: all other assays above

CCN(CC)C(=O)c1cc(S(=O)(=O)Cc2ccccc2)c(N2CCC(c3ccccc3)CC2)cc1N(CC)CCN(C)C
active: [2] 29.8 µM | [4] 20.4 µM | [6] 4.27 µM | [9] 5.9 µM | [10] 18.7 µM
inactive: [1] | [3] | [5] | [7] | [8]

CC(O)CC(C)(C)O (centres undefined)
active: [9] 14.1 µM
not listed: [7]
inactive: all other assays above

CCCCCCCCCCCC[N+](C)(C)C
inactive: [1] | [7]
active: [2] 4.09 µM | [3] 22.2 µM | [4] 19.9 µM | [5] 32.9 µM | [6] 2.57 µM | [8] 29.9 µM | [9] 8.97 µM | [10] 11.9 µM

Cc1ccc(C(C)C)cc1
not listed: [7]
inactive: all other assays above

CC(C)(C)c1cc(/C=C2\SC(N)=NC2=O)cc(C(C)(C)C)c1O
active: [1] 0.507 µM | [3] 25.7 µM | [4] 31.9 µM | [5] 31.1 µM | [6] 6.83 µM | [8] 20 µM | [9] 7.49 µM | [10] 20 µM
inactive: [2] | [7]

Clc1cc(Cl)c2c(c1)N=C1CCCCCN1C2
not listed: [3]
inactive: all other assays above

CCCCCCCCOc1ccc(C(=O)c2ccccc2)c(O)c1
active: [9] 20 µM
not listed: [7]
inactive: all other assays above

Cc1ncc(CO)c(CO)c1O
not listed: [7]
inactive: all other assays above

OCCO
active: [9] 20.1 µM
inactive: all other assays above

CC[C@H](NC(=O)c1cc(F)ccc1NS(=O)(=O)c1cccc2cccnc12)c1ccccc1
active: [1] 10.8 µM | [6] 8.58 µM | [9] 21.5 µM
inactive: all other assays above

O=C1CCC(C2CCCCC2)CC1
active: [6] 20.7 µM | [7] 29.9 µM | [8] 32.5 µM | [9] 19.5 µM | [10] 29.8 µM
inactive: [1] | [2] | [4] | [5]

CC(C)(c1cc(Br)c(O)c(Br)c1)c1cc(Br)c(O)c(Br)c1
active: [1] 25 µM | [2] 31.7 µM | [3] 6.23 µM | [4] 31.2 µM | [5] 29.3 µM | [6] 3.85 µM | [8] 11.5 µM | [9] 3.94 µM | [10] 7.47 µM

O=CCCCC=O
inactive: [2] | [4] | [7]
active: [1] 31.9 µM | [3] 34.9 µM | [5] 22.4 µM | [6] 33.6 µM | [8] 36.9 µM | [9] 25.3 µM | [10] 30.6 µM

CCCCCCCCCC(=O)O
not listed: [7]
inactive: all other assays above

COc1ccc2cc(S(=O)(=O)N[C@H](CC(=O)N[C@H](Cc3ccc(CN4[C@H](C)CCC[C@@H]4C)cc3)C(=O)N(C)C(C)C)c3ccc4c(c3)OCO4)ccc2c1
active: [1] 7.64 µM | [3] 30.4 µM | [6] 2.07 µM | [9] 9.97 µM | [10] 19.1 µM
inactive: all other assays above

CCN(Cc1cccnc1)C(=O)c1cccc(Cl)c1[C@]1(C)C(=O)N(Cc2ccc(OC)cc2OC)c2ccc(Cl)cc21
active: [3] 7.05 µM | [5] 5.43 µM | [9] 5.1 µM | [10] 5.49 µM
not listed: [7]
inactive: all other assays above

CCCCCc1ccc(N)cc1
active: [3] 20 µM | [9] 9.38 µM
not listed: [7]
inactive: all other assays above

CCCCCCCCCCCCO
inactive: [1] | [4]
active: [2] 32.3 µM | [3] 29.3 µM | [5] 31 µM | [6] 15.4 µM | [8] 37.4 µM | [9] 26.5 µM | [10] 33.4 µM

O=C1c2ccccc2C(=O)N1CCc1noc(-c2ccc(CN3CCCCCC3)s2)n1
not listed: [3]
inactive: all other assays above

O=c1c(-c2ccc(O)cc2)coc2cc(O)cc(O)c12
active: [3] 20 µM
